An excerpt weighted towards active compounds, which were near 6.7% of everything screened.
KB-V1 MDR tox – kills drug-selected multidrug resistant KB-V1 cells; 400,000 compounds, 3.4% hits; AID 1347076; KB-V1 MDR cells viability, CellTiter-Glo, 72 h; Potency, µM (highest dose often 46.1 µM), most hits filed as cytotoxic; note: nearly all actives have a fitted effect of over 60% in size
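KB-V1, DMEM (no phenol red) + 10% FBS; cpd pin-transferred, titration series; 72 h, 37 degrees C; CellTiter-Glo, luminescence. Data normalized, curve-fit.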
KB-3-1 tox – kills parental KB-3-1 adenocarcinoma cells; KB-3-1 viability, CellTiter-Glo ATP luminescence, 72 h; Potency, µM (titrated, usually from 46.1 µM), usual class: cytotoxic; 400,000 compounds, 1.4% hits; note: nearly all actives have a fitted effect of over 60% in size
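Parental KB-3-1 viability, qHTS format: 72 h compound exposure, 37 °C; CellTiter-Glo; media-only wells and DMSO plates as controls; concentration-effect fits on corrected data.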
PINK1 expr mod – PINK1 expression modulation; PINK1 immunofluorescence, high-content cytometry, 24 h; Potency, µM (titrated, usually from 76.6 µM), most hits filed as activators; 410,000 compounds, 0.2% hits; AID 624263; active = well fitted activation curve with a large enough effect; inconclusive = small, poorly fitted or top-dose-only effect; cell line not stated here; note: nearly all actives have a fitted effect of over 65% in size
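A stable cell line was treated with compounds at 5 concentrations for 24 hours, with CCCP as control. PINK1 levels and mitochondrial localization were measured by immunofluorescence with mitochondrial, cell and nuclear markers after fixation, read by laser-scanning cytometry.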
MCF10A rereplic – induces DNA re-replication in MCF 10a normal breast cells; MCF 10A DNA re-replication, Hoechst nuclear intensity, 48 h; Potency, µM (doses to about 46.1 µM), hits mostly activators; 350,000 compounds, 2.9% hits; note: nearly all actives have a fitted effect of over 50% in size
SW480 rerep – inducers of DNA re-replication in SW480 colon cancer cells. SW480 DNA re-replication, Hoechst DNA content imaging, 48 h. Potency, µM (highest dose often 46.1 µM), hits mostly activators. 340,000 compounds, 1.8% hits; note: nearly all actives have a fitted effect of over 55% in size
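Image-based read-out: total Hoechst fluorescence of nuclei (405 nm excitation, 500-530 nm emission), with hits raising the fraction of high-intensity nuclei. SW480 colon cells incubated 48 hr with compounds at 37 C.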
Hits are given with their value; - = inactive; ? = inconclusive; . = not tested or not shown; ! = not confirmed by another sample. Unless noted, calls come from the whole dose curve; as a rule, active = well fitted curve in the direction sought with a large enough effect; inconclusive = small, poorly fitted or top-dose-only effect, or another doubt; inactive = no such curve, though single readings can be large; an effect the other way counts as inactive or inconclusive.

SMILES	KB-V1 MDR tox	KB-3-1 tox	PINK1 expr mod	MCF10A rereplic	SW480 rerep
O=C(c1ccco1)N1CCN(c2nc(C(F)(F)F)nc3c2nnn3Cc2ccccc2)CC1	2.31µM	?	-	-	-
COc1cc(C(=O)Nc2ccc(Br)cc2C(=O)c2cc(OC)c(OC)c(OC)c2)cc(OC)c1OC	?	?	-	20.6µM	16.4µM
CN1CCN(c2ccc(NC(=O)COc3ccc4ccccc4c3)cc2)CC1	?	-	-	16µM	?
Cc1occc1-c1nnc(SCC(=O)Nc2ccccc2)n1Cc1ccccc1	?	-	.	?	-
Cc1ccc2c(CNC3CCC(C)CC3)c(C(=O)O)n(Cc3cccc(F)c3)c2c1 (configuration not stated)	-	?	-	.	.
COc1cc(OC)c(N(C)S(=O)(=O)c2cccc(C(=O)OCC(=O)c3c[nH]c4ccccc34)c2)cc1Cl	?	-	-	-	?
Cc1[nH]nc2c1C(C1CC=CCC1)C(C#N)=C(N)O2 (configuration not stated)	-	?	-	?	?
CCCCNc1c(-c2ccc(-c3ccc(C(C)=O)cc3)c(OC)c2)nc2cnccn12	-	-	?	20.6µM	23.1µM
Cc1ccc(C#N)c(SCc2nnc(-c3ccc(Cl)cc3)o2)n1	11.6µM	-	-	0.731µM	2.31µM
Cc1ccccc1C1(CC(=O)N2CC3(C)CC2CC(C)(C)C3)CC(=O)N(Cc2cccnc2)C1=O (configuration not stated)	.	.	-	.	.
CCc1ccc2nc(SCC(=O)N(CC)CC)c(C#N)cc2c1	13µM	-	-	?	-
Cc1ccc(Nc2nc(CSc3nnc(-c4ccccc4C)n3C)cs2)cc1	6.5µM	?	-	?	-
CC1(C)CC(=O)C=C(C#CC2(O)CCCCC2)C1	16µM	23µM	-	.	.
O=C(COC(=O)c1ccccc1)NC1CCCCCC1	-	-	-	-	-
CCOCCCNc1nc2c(c(=O)n(C)c(=O)n2C)n1CCCc1ccccc1	-	-	-	-	-
CCOC(=O)c1c(Cl)c(C)nn1-c1nc(OC)cc(OC)n1	2.9µM	?	-	-	-
C/C(=N\NC(=O)c1n[nH]c2c1CCC2)c1cccs1	-	-	-	-	?
COCCn1c(SCC(=O)N2CCC(C)CC2)nc2ccccc2c1=O	-	-	-	-	-
O=C(NCC1CC1)c1csc([C@@H]2O[C@H](CO)[C@H](O)[C@H](O)[C@H]2O)n1	-	-	-	.	.
O=C(CNC(=O)c1cccc([N+](=O)[O-])c1)NC1CCCc2ccccc21 (configuration not stated)	-	-	-	-	-
O=c1c(-c2ccc(Cl)cc2)nc2cnc(N3CCNCC3)nc2n1Cc1ccc(F)cc1	.	.	-	.	.
O=C(Nc1c(C(=O)Nc2ccc(F)cc2)oc2ccccc12)c1ccccc1F	-	-	-	.	.
Cc1cccc2cc(C#N)c(NCCNC(=O)NC3CCCCC3)nc12	-	-	-	?	-
CCOc1ccc(C(=O)NCC(c2ccco2)S(=O)(=O)c2cccs2)cc1 (configuration not stated)	-	-	-	.	.
Cc1ccc(NC(=O)CN2C(=O)c3ccccc3Sc3ncccc32)c(C)c1	-	-	-	.	.
SMILES	KB-V1 MDR tox	KB-3-1 tox	PINK1 expr mod	MCF10A rereplic	SW480 rerep
O=C(N/N=C/c1cccc2cccnc12)c1ccccc1O	?	?	-	?	?
CCOC(=O)N1CCN(c2ccc(S(=O)(=O)N(Cc3ccccc3)Cc3ccccc3)cn2)CC1	5.8µM	-	-	-	-
COc1ccc(C2C(=O)N(C3CCC(C)CC3)CC(=O)N2Cc2ccc(C)cc2)cc1OC (configuration not stated)	.	.	-	.	.
Cc1cccc(C)c1OCc1cc(C(=O)N2CC3C[C@@H]4CC2C[C@H](C3)C4)no1	?	-	-	18µM	-
CC(C)Nc1nc(N)c(C(=O)C23CC4CC(CC(C4)C2)C3)s1	-	-	-	23µM	-
Cc1ccccc1/C=C/C(=O)c1ccc([N+](=O)[O-])o1	?	?	-	?	?
CC(Sc1nnc(CN2CCCC2)n1Cc1ccccc1)C(=O)Nc1ccc(F)c(F)c1F (configuration not stated)	1µM	-	-	-	-
COc1nc(Nc2ccc([N+](=O)[O-])cc2)nc(NC(C)C)n1	11.6µM	-	-	-	-
Clc1nnc(N/N=C/c2ccccc2)c2ccccc12	?	?	-	18µM	?
COC(=O)c1cc(NC(=O)CN(c2cccc(OC)c2)S(=O)(=O)c2ccccc2)ccc1Cl	1.46µM	16.4µM	-	-	-
Cn1c(O)c(/C=N/NC(=O)c2cc3ccccc3cc2O)c2ccccc21	-	?	?	21µM	?
CN1CCN(C2=C(NS(=O)(=O)c3cccs3)C(=O)c3ccccc3C2=O)CC1	?	?	-	-	?
CCN(CC)S(=O)(=O)c1cccc(C(=O)OCC(=O)C23CC4CC(CC(C4)C2)C3)c1	14.6µM	?	-	-	-
O=C(NNC(=O)c1cc(Br)ccc1O)c1csc(N2CCOCC2)n1	?	?	-	-	4.11µM
CCCCn1c(N)c(N(CCOC)C(=O)CCCc2nc3ccccc3c(=O)[nH]2)c(=O)[nH]c1=O	-	?	-	-	23.1µM
O=C(O)c1ccc(COc2ccc3ccccc3c2/C=C2/NC(=O)N(Cc3ccc(F)cc3)C2=O)cc1	-	-	-	18.4µM	?
COc1cc(OC)c2c(-c3cccc(-c4ccc(F)c(Cl)c4)c3)cc(=O)oc2c1	?	?	-	4.6µM	?
COc1ccc(C2C(C(=O)Nc3cc(OC)c(OC)c(OC)c3)c3ccccc3C(=O)N2C)cc1 (configuration not stated)	?	?	-	?	6.5µM
COc1ccc(NC(=O)C2CCCN(C(=O)NC3CCCCC3)C2)cc1OC (configuration not stated)	15µM	-	-	-	-
Clc1cccc(-c2cc3nc4c(c(N5CCOCC5)n3n2)CCCC4)c1	-	-	-	-	-
CCOC(=O)c1[nH]c2ccc(F)cc2c1NC(=O)CN1CCN(C/C=C/c2ccccc2)CC1	?	-	-	14.6µM	?
COc1cc(Cl)cc(/C=N\NC(=O)c2ccc3c(c2)OCO3)c1O	?	-	-	.	.
COc1ccccc1CCNc1ncnc2sc(C(=O)N3CCCN(C=O)CC3)c(C)c12	.	.	-	.	.
C[C@@H](C(=O)NCC1CC1)[C@@H]1C[C@@]1(C)[C@@H](NC(=O)OCc1ccccc1)c1ccccc1	-	-	-	-	?
O=c1[nH]cnc2c1cnn2Cc1ccccc1Cl	-	-	-	-	-
SMILES	KB-V1 MDR tox	KB-3-1 tox	PINK1 expr mod	MCF10A rereplic	SW480 rerep
Cc1cccc(CS(=O)(=O)c2ncc(Cl)c(C(=O)Nc3nnc(C(C)C)s3)n2)c1	16.4µM	16.4µM	-	?	?
O=S(=O)(c1cccc2ccccc12)N1CCN(c2nc(-c3cccs3)nc3ccccc23)CC1	.	.	-	.	.
COc1nc(NCCO)nc(Nc2ccc([N+](=O)[O-])cc2)n1	-	-	-	-	-
COc1cc(-c2noc(C)c2C#Cc2nccn2C)cc(OC)c1OC	4.61µM!	9.2µM!	-	16.4µM	?
O=C(CCN1CCC(c2ccccc2)C1)c1cccs1 (configuration not stated)	-	-	-	-	-
O=C(NC(=S)Nc1cccc(Cl)c1N1CCOCC1)c1cccs1	-	-	-	-	-

Bioassay records: PubChem, National Center for Advancing Translational Sciences (NCATS)
